Source: PubChem BioAssay (National Center for Advancing Translational Sciences (NCATS))
Only some compounds are listed: those with a hit (about 6.4% of all), similar ones and a draw of the others.
KinaseGlo FLuc: counter-screen: inhibitors of Kinase-Glo firefly luciferase; AID 1379; hit rate 0.28% among 200,000; Kinase-Glo luciferase, ATP luminescence, 8 min; Potency, µM (series often up to 38.3 µM), hits mostly inhibitors; also: nearly all actives have a fitted effect of over 60% in size
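Light output from Kinase-Glo luciferase with luciferin and 10 uM ATP in 50 mM imidazole pH 7.2, KCl, MgCl2, Tween 20, BSA; compound pin-delivered, 8-min ambient incubation, then luminescence read.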
Gal4-VP16 FLuc: Gal4-VP16 reporter inhibition counter-screen | AID 2546 | Potency, µM (titrated, usually from 53.6 µM), most hits filed as inhibitors | hit rate 3.5% among 310,000 | Drosophila S2 Gal4-VP16 UAS-luciferase, luminescence, 20 h;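 also: Gal4-VP16 expression switched on by copper sulfate through the metallothionein promoter; nearly all actives have a fitted effect of over 50% in size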
RORgamma inh: ROR gamma (mouse) transcription inhibition | Drosophila S2 Gal4-RORgamma UAS-luciferase reporter, 20 h | Potency, µM (series often up to 53.6 µM), actives largely listed as inhibitors | hit rate 5.4% among 310,000; also: nearly all actives have a fitted effect of over 60% in size
Target sequence (P51450 whole entry, looked up, the tested form may be a part): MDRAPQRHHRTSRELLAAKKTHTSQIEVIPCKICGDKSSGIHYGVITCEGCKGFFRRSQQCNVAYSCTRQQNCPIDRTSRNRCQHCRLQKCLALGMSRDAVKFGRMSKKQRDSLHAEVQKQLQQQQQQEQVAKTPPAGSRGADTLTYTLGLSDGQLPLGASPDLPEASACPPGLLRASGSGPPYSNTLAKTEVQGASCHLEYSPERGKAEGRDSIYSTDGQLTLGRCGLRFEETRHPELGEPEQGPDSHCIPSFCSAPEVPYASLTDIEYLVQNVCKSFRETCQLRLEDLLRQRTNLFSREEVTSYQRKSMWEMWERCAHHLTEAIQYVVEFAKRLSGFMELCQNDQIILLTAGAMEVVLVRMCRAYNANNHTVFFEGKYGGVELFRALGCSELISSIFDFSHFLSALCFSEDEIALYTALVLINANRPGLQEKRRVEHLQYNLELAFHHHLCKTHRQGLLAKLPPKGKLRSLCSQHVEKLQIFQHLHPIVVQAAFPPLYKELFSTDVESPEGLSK
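Schneider cells (Drosophila), stable Gal4 DBD–ROR gamma + UAS-luc; 1 hr cmpd preincubation; Cu2+ induction 700 uM final; 20 hr ambient; luminescence.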
A number is an active result; 0 = inactive; ? = inconclusive; - = no result given; [ ] = dose if it differs, or a comment. Calls follow the shape of the dose curve; as a rule, active = well fitted curve in the direction sought with a large enough effect; inconclusive = small, poorly fitted or top-dose-only effect, or another doubt; inactive = no such curve, though single readings can be large; an effect the other way counts as inactive or inconclusive.

SMILES	KinaseGlo FLuc	Gal4-VP16 FLuc	RORgamma inh
CCOC(=O)/C(=C\c1ccc(Cl)cc1)c1nc2sc(C)c(C)c2c(=O)[nH]1	0	11.2µM	?
COc1ccc(/C=N/NC(=S)NCc2ccccc2)cc1OC	0	?	10µM
S=c1[nH]nc(-c2ccncc2)n1/N=C/C(Cl)=C\c1ccccc1	0	?	?
CN1N=C(C(=O)N2CCCC(N3CCN(c4ccc(F)cc4)CC3)C2)CCC1=O (stereo unspecified)	-	0	0
COc1ccc(C(N)=S)cc1	0	?	12.6µM
CCN(CC)C(=O)Cn1cc(C(=O)C(=O)N2CCN(C)CC2)c2ccccc21	-	0	0
O=C(NC(=S)NCc1ccccc1)c1ccccc1F	0	?	10µM
CC1CCCN(C(=O)CN(C)S(=O)(=O)c2ccc3c(c2)c(=O)n(C)c(=O)n3C)C1 (stereo unspecified)	-	0	0
S=C(NCc1ccccc1)N1CCN(c2cccc(Cl)c2)CC1	0	0	?
Cc1ccc(Cl)c(NC(=S)N(CCCN2CCOCC2)Cc2ccco2)c1	0	?	8.91µM
O/N=C(/c1ccc(F)cc1)C1CC1c1c(F)cccc1Cl (stereo unspecified)	-	0	0
COc1ccc(/C=C/C(=O)NC(=S)NNC(=O)[C@H]2C[C@@H]2c2ccccc2)cc1OC	-	0	0
COc1ccc(CC(=O)NCC2CCCN(Cc3ccccc3Cl)C2)cc1 (stereo unspecified)	-	0	0
CCn1c(-c2cc(Br)cc(OC)c2O)nc2cc(S(=O)(=O)N(C)C)ccc21	0	7.94µM	3.55µM
Cc1occc1C(=O)NNC(=O)COc1ccc(Br)cc1Br	0	0	0
CC(=O)c1cc2c(cc1NC(=O)CN1Cc3ccccc3C1=O)OCO2	-	0	0
CC(C)=C[C@H]1[C@@H](C(=O)Oc2ccccc2C(C)C)C1(C)C	0[7.66 µM]	-	-
N=c1ccn(Cc2ccc(Cl)cc2)cc1	0	0	0
Cc1ccn(CC(=O)N/N=C/c2cc([N+](=O)[O-])ccc2O)n1	0	8.91µM	?
CN(C)c1cc2c(cc1NS(=O)(=O)c1ccccc1)n(C)c(=O)n2C	-	0	0
O=C(c1cc(S(=O)(=O)N2CCC3(CC2)OCCO3)ccc1F)N1CCCCC1	0	0	0
N#C/C(=C(O)\C=C\c1ccccc1)c1nc2ccccc2[nH]1	-	0	2µM
CC(=O)Nc1ccc(NC(=S)NC(=O)C2CC2)cc1	-	0	0
CCCn1c(=O)cc(N)n(-c2ccc(OC(F)(F)F)cc2)c1=O	-	0	0
CCC1(C)Cc2c(sc3nc(SC)[nH]c(=S)c23)CO1 (stereo unspecified)	-	6.3µM	?
SMILES	KinaseGlo FLuc	Gal4-VP16 FLuc	RORgamma inh
O=C(NC(=S)NC1CCN(Cc2ccccc2)CC1)c1ccc(F)cc1	-	11.2µM	7.08µM
C/C(=N\OCC(=O)N/N=C/c1ccc(C)cc1O)c1cccs1	0	2.8µM	0.5µM
Cc1ccc(NS(=O)(=O)c2cccc(C(=O)NNC(=O)c3cccn3C)c2)c(C)c1	-	0	0
CC(C)(C)c1ccc(OCC(=O)NNC(=S)NC(=O)c2ccco2)c(Br)c1	-	8.9µM	5µM
COc1cccc(C(=O)NC(=S)Nc2ccccc2N2CCCCC2)c1	-	5µM	2.5µM
COc1ccc(S(=O)(=O)NCC(=O)O)cc1C(=O)NC1CCCCC1	0	0	0
CC1(C)Cc2c(sc3nc[nH]c(=O)c23)CO1	0	0	0
O=C(Nc1ccc2c(c1)CCC2)c1ccc(F)cc1	0	?	?
CN1CCN(C(c2cccc(C(F)(F)F)c2)c2nnnn2C(C)(C)C)CC1 (stereo unspecified)	0	0	0
Cc1[nH]c2ccccc2c(=O)c1C(=O)/C=C/c1ccccc1	-	5.62µM	5.62µM
CCCn1c(NC(=O)c2ccco2)nc2ccccc21	0	0	0
O=C(NC(=S)Nc1cccc(Cl)c1N1CCCCC1)c1cccs1	0	?	0.71µM
O=C(Nc1nnc(-c2ccccc2)o1)C1CCCCC1	0	7.9µM	3.5µM
COc1ccc(CCNC(=O)CCC(=O)N2CCOc3ccccc32)cc1OC	-	0	0
CC(=O)c1ccccc1C(=O)N1CCCC(N2CCN(Cc3ccc4c(c3)OCO4)CC2)C1 (stereo unspecified)	-	0	0
COc1cccc2cc(C(=O)Nc3ccc(S(=O)(=O)NCC4CCCO4)cc3)c(=O)oc12 (stereo unspecified)	-	0	?
Fc1ccc(NC(=S)N2CCCCC2)cc1	0	?	0
O=C(O)c1ccc2cc(-c3ccc(O)c(C45CC6CC(CC(C6)C4)C5)c3)ccc2c1	0	?	?
Cc1cc(NC(=S)NC(=O)c2ccco2)c2ccccc2n1	0	0	11µM
CN1CCN(CCCNC(=O)CCCOc2cc(=O)n(C)c3ccccc23)CC1	0	0	0
O=C(Nc1ccc(F)cc1)C1CCCCC1	0	0	0
Cc1cccc(C(=O)NC2CC3CCCC(C2)N3C(=O)Nc2ccccc2)c1 (stereo unspecified)	-	0	0
Fc1ccccc1NC(=S)NCCc1ccccc1	0	?	6.3µM
Cc1ccc(C(=O)NC(=S)Nc2ccc(S(=O)(=O)N(C)c3ccccc3)cc2)cc1	0	?	7.08µM
CCCCc1ccc(N=N/C(C(=O)Nc2ccc(NC(C)=O)cc2OC)=C(/C)O)cc1	0	0	0
SMILES	KinaseGlo FLuc	Gal4-VP16 FLuc	RORgamma inh
Oc1ccc(-c2cnc(-c3ccc(O)cc3)nc2)cc1	-	?	2.5µM
Cc1ccc(C(=O)NNC(=S)NC(=O)c2ccc(Cl)cc2Cl)cc1	0	0	0
C[C@H](NC(=O)[C@H](Cc1ccccc1)n1c(=O)[nH]c2ccccc2c1=O)C(=O)N1CCC(C(=O)O)CC1	-	0	0
CC(=O)NNC(=O)c1[nH]c2ccc(Cl)cc2c1-c1ccccc1	-	0	0
COc1ccc(OC(=O)COc2ccc(C)cc2)cc1	0	0	0
COC(=O)C1=NOC2(C=C(Br)C(OC)=C(Br)C2=O)C1 (stereo unspecified)	-	2.5µM	1.8µM
CCC(C)(C)n1nnnc1C(c1cccs1)N1CCc2ccccc21 (stereo unspecified)	0	11µM	?
CNS(=O)(=O)c1cccc(C(=O)OCC(=O)Nc2ccc(N3CCCCC3)cc2)c1	0	0	?
CN(CCCC1CCCC1)C(=O)CC1C(=O)NCCN1Cc1ccc(F)cc1 (stereo unspecified)	-	0	0
CCN(CCn1cccn1)C(=O)c1ccc(OC2CCN(C(=O)COC)CC2)cc1	-	0	0
Cc1cccc(C(=O)NC(=S)Nc2ccc(N3CCOCC3)cc2)c1	0	7.1µM	4µM
N#CCCn1c(=O)c(-c2cccs2)nc2cnc(N3CCOCC3)nc21	-	0	0
Cc1ccccc1C1CC(=O)Oc2cc(C)c(Cl)c(C)c21 (stereo unspecified)	0	0	0
CC1(C(=O)OCC(=O)NCCNC(=O)COC(=O)C2(C)CC2(Cl)Cl)CC1(Cl)Cl (stereo unspecified)	-	0	0
O=C1CC(c2ccccc2)CC(O)=C1C=Nc1ccccc1O (stereo unspecified)	0	0	11.2µM
CCN1C(=O)[C@H]2[C@H]3[C@H](O)[C@H](O)C/C(=N\OC[C@@H](C)[C@H](OCc4ccccc4)C(C)C)[C@@H]3CC[C@H]2C1=O	0	0	0
CC(C)(C)NC(=O)CN(C(=O)CCC(=O)Nc1nccs1)c1ccc(F)cc1	-	0	0
CN(C)c1ccc(N=Nc2nc3ccccc3n2C)cc1	-	1.3µM	0.4µM
CN1CCN(C(c2ccccc2)c2ccccc2)CC1	0	?	0
Cc1ccccc1NC(=S)NNC(=O)c1ccoc1C	0	0	?
